Assay results taken from PubChem BioAssay.
A number with no mark means an inactive call. Active and inactive are the calls of the source.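 How the source made its calls: active means inhibition at or above 50% relative to wild type and mutant plate controls; inactive means inhibition below 50%.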

assay: loss of swimming-algae plug formation – whole organism, Chlamydomonas reinhardtii, WT vs cilia-less mutant, absorbance, 96-well, primary screen (AID 463189); conditions: Chlamydomonas reinhardtii gravitaxis, OD600 absorbance, 2 days; at 10 µM; active compounds read high;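 further: 0% = wild type cc124 cells in DMSO and 100% = ciliumless bld1 mutant cells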

SMILES	inhibition
N=C(N)c1ccc(OCCCCCOc2ccc(C(=N)N)cc2)cc1 (tested in a mixture with another compound)	143% (active)
CN(Cc1cnc2nc(N)nc(N)c2n1)c1ccc(C(=O)N[C@H](CCC(=O)O)C(=O)O)cc1	-2.58%
CC(=O)[C@@]1(O)CC[C@H]2[C@@H]3CCC4=CC(=O)CC[C@]4(C)[C@H]3CC[C@@]21C	-1.04%
COC(=O)[C@H]1[C@H]2C[C@H]3c4[nH]c5ccccc5c4CCN3C[C@H]2CC[C@@H]1O	6.15%
COC(=O)C1=C(C)NC(C)=C([N+](=O)[O-])C1c1ccccc1C(F)(F)F (stereo not given)	5.83%
Clc1ccc(C(c2ccccc2Cl)C(Cl)Cl)cc1 (stereo not given)	11.1%
CCCCCCCCCCC/C=C\C(C)(C)/C=C\CCCC(=O)O	-1.7%
CCCCCCCCCC(=O)NC(CN1CCOCC1)[C@H](O)c1ccccc1 (stereo not given in full)	-8.57%
CNC(=O)c1cc2c(cn1)[nH]c1ccccc12	4.1%
CCCCCCCCCCCCCCCCOCC(COCC(F)(F)F)OP(=O)(O)OCO (stereo not given)	6.55%
NCCCC(N)(C(=O)O)C(F)F (stereo not given)	3.03%
N#C/C(=C\c1ccc(O)c(O)c1)C(=O)Nc1ccccc1	5.13%
CCCn1c(=O)c2c(ncn2C)n(CCC)c1=O	6.81%
NC(=O)CNCCC(c1ccccc1)c1ccccc1	-2.16%
CN(C)C(N)=NCCC[C@H](N)C(=O)O	11.1%
C[C@H](Cc1ccccc1)Nc1ncnc2c1ncn2[C@@H]1O[C@H](CO)[C@H](O)C1O (stereo not given in full)	0.221%
CN1CCC2(CCN3CCc4c(oc5ccccc45)C3C2)N(C)C1=O (stereo not given)	-3.27%
CCN(CC)C(C)C(=O)N1c2ccccc2Sc2ccccc21 (stereo not given)	40.1%
COc1ccccc1N1CCN(CCCCNC(=O)c2ccc3ccccc3c2)CC1	6.15%
O=C(O)[C@H]1NCCC[C@H]1C(=O)O	-0.478%

SMILES	inhibition
OC[C@H]1O[C@@H](n2cnc3cncnc32)[C@H](O)[C@@H]1O	6.38%
COc1ccc(-c2ccc(N)[n+](CCCC(=O)O)n2)cc1	7.29%
NC1(C(=O)O)CC1	5.31%
O=C(NCCNCC(O)COc1ccc(O)cc1)N1CCOCC1 (stereo not given)	10.1%
C[C@](N)(Cc1ccc(O)cc1)C(=O)O	6.91%
C[N+]1(CCCCC[N+]2(C)CCCC2)CCCC1	-4.7%
CN(C(=O)CCCOc1ccc2[nH]c(=O)ccc2c1)C1CCCCC1	3.15%
[Li+]	-0.162%
N=C(N)c1ccc(N)cc1	28.5%
C=Cc1c(C)c2cc3[nH]c(cc4nc(cc5nc(cc1[nH]2)C(C)=C5CCC(=O)O)C(CCC(=O)O)=C4C)c(C)c3C=C	9.54%
O=C(O)CN(CCOCCOCCN(CC(=O)O)CC(=O)O)CC(=O)O	3.4%
CCCCCN(CCCCC)C(=O)C(CCC(=O)O)NC(=O)c1ccc(Cl)c(Cl)c1 (stereo not given)	-0.994%
O=C1c2c(O)cc(O)cc2OC(c2ccc(O)c(O)c2)C1O (stereo not given)	-16.9%
CCCCCCCCCCCCC/C=C/C(O)C(N)CO (stereo not given)	-1.48%
c1ccc2nc(C3=NCCN3)ccc2c1	108% (active)
CCCC[C@@]1(C2CCCC2)Cc2cc(OCC(=O)O)c(Cl)c(Cl)c2C1=O	4.57%
CN1C2CCC1CC(NC(=O)c1nn(C)c3ccccc13)C2 (stereo not given)	10.7%
CC[N+](CC)(CC)CC(=O)Nc1c(C)cccc1C	6.77%
CCCCS(=N)(=O)CC[C@H](N)C(=O)O (stereo not given in full)	-0.592%
O=S(=O)(c1cccc2c(Cl)cccc12)N1CCCNCC1	6.11%
